This is part of a sample that, as a whole, favours compounds with a hit. Of some 79,000 tested, about 15% had one in any assay. A number with no mark means an inactive call. Active and inactive are the calls of the source. Rule as the data show it: active = growth inhibition above about 70%; inactive = the rest.
Assay: NCI Yeast Anticancer Drug Screen. Data for the mgt1 strain (AID 153)
Details: S. cerevisiae mgt1 mutant growth inhibition, stronger effect = higher value
Protocol: Growth inhibition of yeast strains with defined genetic alterations is measured as a screen for potential anti-cancer activity. Selected strains with alterations in DNA damage repair or cell cycle control were exposed to compounds and growth inhibition was measured relative to vehicle treated controls. The strain used in this assay is mgt1

Row | SMILES | growth inhibition (at 1.2 µM) [%] | growth inhibition (at 3.7 µM) [%] | growth inhibition (at 11.0 µM) [%] | growth inhibition (at 33.0 µM) [%] | growth inhibition (at 100.0 µM)
1 | CC(C)c1ccc(NC(=S)NC(=O)c2ccccc2)cc1 | -27 | -23 | 27 | 52 | 47%
2 | CC(C)(C)CC(C)(C)c1cc(O)c(O)c(CN2CCCCC2)c1 | -1 | -1 | 0 | 3 | 67%
3 | O=C(NCCCl)Sc1ccc(Cl)cc1 | 1 | -2 | -2 | 30 | 71% (active)
4 | CC(=O)OC1CCC2(C)C(=CC(C3C=C4CC(OC(C)=O)CCC4(C)C4=C3C3CC5OC6(CCC(C)CO6)C(C)C5C3(C)CC4)C3=C2CCC2(C)C3CC3OC4(CCC(C)CO4)C(C)C32)C1 (stereo not given) | 1 | -3 | -2 | 24 | 83% (active)
5 | CCc1c(Cl)c(C)cc(O)c1Cl | 19 | 5 | 29 | 49 | 95% (active)
6 | C[C@@](O)(/C=C/[C@H]1CC=CC(=O)O1)[C@@H](C[C@@H](O)\C=C/C=C\C=C\CO)OP(=O)(O)O | 33 | 28 | 33 | 51 | 86% (active)
7 | CCc1ccc2c(c1)N(CC(C)CN(C)C)c1ccccc1S2 (stereo not given) | -3 | -4 | -6 | 0 | 76% (active)
8 | COC(=O)/C=C(/CC(=O)OC)C(=O)OC | -3 | 0 | 0 | 0 | -3%
